LmPK inh – inhibitors of Leishmania mexicana pyruvate kinase; purified LmPK, Kinase-Glo ATP luminescence, 1 h; Potency, µM (series often up to 57.5 µM), most hits filed as inhibitors; AID 1721; 290,000 tested, 0.37% active; Q27686
Target sequence (Q27686 whole entry, looked up): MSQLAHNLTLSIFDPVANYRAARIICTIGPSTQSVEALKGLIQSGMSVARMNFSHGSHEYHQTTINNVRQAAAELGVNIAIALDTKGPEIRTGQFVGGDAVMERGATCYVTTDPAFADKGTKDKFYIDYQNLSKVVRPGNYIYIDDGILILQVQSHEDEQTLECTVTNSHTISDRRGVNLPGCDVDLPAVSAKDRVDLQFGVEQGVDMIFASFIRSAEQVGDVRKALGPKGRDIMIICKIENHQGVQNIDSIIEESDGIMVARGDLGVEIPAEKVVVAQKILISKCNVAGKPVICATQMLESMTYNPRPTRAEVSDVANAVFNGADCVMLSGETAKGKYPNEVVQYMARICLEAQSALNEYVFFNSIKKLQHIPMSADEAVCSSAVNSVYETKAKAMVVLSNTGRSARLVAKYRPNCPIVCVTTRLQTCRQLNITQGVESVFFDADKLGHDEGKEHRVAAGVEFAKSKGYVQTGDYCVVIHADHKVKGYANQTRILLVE
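Purified LmPK (0.1 nM) with 0.5 mM PEP and 0.1 mM ADP in imidazole buffer pH 7.2 with MgCl2/KCl, 1 h at room temperature. ATP formed was read by luciferase luminescence and normalized to no-enzyme and uninhibited controls.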
Pf growth 48h – P. falciparum growth inhibition at 48 hours (one generation); P. falciparum luciferase growth in erythrocytes, 48 h; 310,000 tested, 5.9% active; AID 504832; Potency, µM (top dose mostly 28.7 µM), hits mostly inhibitors
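Parasite viability was followed by luminescence of a genomically integrated firefly luciferase. Cultures held 0.1% parasitemia at 2% hematocrit (final), incubated under 5% CO2 at 37 C.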
Pf growth 96h – P. falciparum growth inhibition at 96 hours | P. falciparum luciferase reporter growth, 96 h | Potency, µM (highest dose often 28.7 µM), most hits filed as inhibitors | 320,000 tested, 6.9% active | AID 504834
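Parasite growth measured via integrated firefly luciferase reporter in P. falciparum. Infected erythrocytes at 2% hematocrit, 0.05% parasitemia final were treated 96 hours at 37 C under 5% CO2, and luminescence was read.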
Cycloheximide cs – affects cycloheximide protein synthesis inhibition readout, counter-screen; AID 2314; max response, %; 300,000 tested, 12% active; cell reporter, cycloheximide protein synthesis inhibition counterscreen; in the data active = max response mostly above about 13%, no sharp cut-off; inactive = mostly below about 14%; note: read at 38.3 µM for the half of the compounds with a filed dose
Shiga toxin inh – inhibitors of Shiga toxin in Vero cells; Vero cells, Shiga toxin protein synthesis inhibition reporter; 290,000 tested, 9.2% active; inhibition, % at 38.7 µM; in the data active = inhibition mostly above about 28%, no sharp cut-off; inactive = mostly below about 43%
Hits are given with their value; n = inactive; u = inconclusive; x = not tested or not shown; ! = not confirmed by another sample; [ ] = remark or other dose. The list is not random: actives were taken first. Their share in the collection is about 22%. Unless noted, calls come from the whole dose curve; as a rule, active = well fitted inhibition curve with a large enough effect; inconclusive = small, poorly fitted or top-dose-only effect, or another doubt; inactive = no such curve, though single readings can be large or run the other way.

SMILES	LmPK inh	Pf growth 48h	Pf growth 96h	Cycloheximide cs	Shiga toxin inh
O=C(CSc1nc2ccccc2o1)Nc1ccccc1N1CCOCC1	n	x	u	n	n
Cc1ccc(CNC(=O)CN(C)S(=O)(=O)c2cccs2)cc1	n[11.5 µM]	n	u	28	n
CCc1ccc2nc(N(CCN(C)C)C(=O)c3ccc4ncsc4c3)sc2c1	n	n	n	67.8	117.3
COc1ccc2cc3c(N)nn(C(=O)c4ccccc4Cl)c3nc2c1	n	8.3µM	u	n	n
O=C(Nc1ccccc1)C(=O)c1cn(CC(=O)N2CCCCC2)c2ccccc12	n	n	10µM	n	n
N#Cc1ccc(COC(=O)CCc2c[nH]c3ccccc23)cc1	n	n	n	n	n
CCC(C)c1ccc(NC(=O)c2cccs2)cc1 (configuration not stated)	n	x	u	30.5	58.7
Cn1cccc1Cc1nnc(SCC(=O)Nc2ccc3c(c2)OCO3)n1CCc1ccccc1	n	u	u	n	n
CC1CCCCN1C(=S)Nc1ccc2nc3n(c(=O)c2c1)CCCCC3 (configuration not stated)	n	n	n	n	n
COc1ccc(COC(=O)c2cccc(S(=O)(=O)N3CCN(C(C)=O)CC3)c2)cc1	x	n	n	x	x
CC(C)(C)C(=O)Nc1ccc2oc(-c3cc(F)c(F)cc3Cl)nc2c1	n	n	x	42	n
Cc1ccc(CNC(=O)CSc2ccc(-c3cccs3)nn2)cc1	n	n	n	n	n
c1cnc2c(OCc3cn4cccnc4n3)cccc2c1	n	n	x	28	n
O=C(NC(=S)N1CCCc2ccccc21)c1ccc(Cl)cc1	n	n	n	52.2	73.3
Cc1ccc2c(c1)c1ncnc(N3CCC4(CC3)OCCO4)c1n2C	n	n	n[5.75 µM]	33	64
COc1cccc(CNC(=O)CSc2nc3ccc(C)cc3[nH]2)c1	n	n	n	17	n
COc1ccc(C)cc1N(CC(=O)N1CCc2ccccc2C1)S(C)(=O)=O	n	n	n	n	n
CCNc1nc(OC)nc(SCC(=O)Nc2ccccc2)n1	n	n[1.15 µM]	n	n	n
COc1ccc(S(=O)(=O)NC(C)C(=O)N2CCCC2)cc1C (configuration not stated)	n	n	u	n	n
Cc1ccc(C)c(S(=O)(=O)N2CCN(C(=O)c3cccnc3)CC2)c1	n	n	n	n	n
O=C(O)C=C1CCN(c2ncc(C(F)(F)F)cc2Cl)CC1	n	n	u	26.2	n
CCOC(=O)c1cc2c(=O)n3ccccc3nc2n(Cc2ccco2)c1=NC(=O)c1ccc(Br)cc1	x	x	x	n	n
CC(=NCCN1CCN(C(C)=C2C(=O)c3ccccc3C2=O)CC1)C1=C(O)CC(C)(C)CC1=O	n	n	n	n	n
CN(Cc1cccc(F)c1)C(=O)c1ccccc1Sc1ccccc1C#N	n	u	u	n	n
CC(Oc1cc2oc(=O)c3c(c2cc1Cl)CCC3)C(=O)NCCN1CCOCC1 (configuration not stated)	n	n	n	n	n
SMILES	LmPK inh	Pf growth 48h	Pf growth 96h	Cycloheximide cs	Shiga toxin inh
Cc1cc(C)c(NC(=O)CNC(=O)COC(=O)C2=COCCO2)c(C)c1	x	n	n	x	x
O=C(/C=C/Nc1cccc([N+](=O)[O-])c1)c1cccs1	n	x	n	32	89
Cc1ccc(C(=O)NCC(=O)OCCCOC(=O)CNC(=O)c2ccc(C)cc2)cc1	x	n	n	x	x
COc1ccc(NC(=S)Nc2cccc(C(F)(F)F)c2)c(C)c1	n	n[5.75 µM]	n	n	n
Cc1nn(C)cc1C(C)NC(=O)c1cc(COc2ccc(F)c(F)c2)on1 (configuration not stated)	n	u	u	33	n
CC(Sc1nnc2n1CCCCC2)C(=O)Nc1ccc(S(N)(=O)=O)cc1 (configuration not stated)	x	n	n	x	x
CCN(CC)CCNC(=O)c1ccc(NC(=O)c2cn(-c3ccccc3)nc2-c2cccs2)cc1	n	12µM	u	n	n
Cc1cc(-c2nnc(SCc3cccnc3)o2)no1	n	n	x	n	n
CN(c1ccccc1)S(=O)(=O)c1ccc(C(=O)NNC(=O)c2ccccc2)cc1	x	n	n	x	x
COc1ccc(S(=O)(=O)N2CCC(C(=O)NN3CCCCC3)CC2)cc1OC	x	u	n	x	x
COc1ccc(Br)cc1CNC(=O)c1ccc2c(c1)N(C)CCS2	n	u	u	n	n
CN(CC(=O)Nc1ccccc1Br)C(=O)c1ccc(COc2ccccc2)cc1	n	n	n	18.8	n
O=C(CSc1nc2ccccc2o1)N1CCN(C(=O)c2ccco2)CC1	n	n	n	n	n
CCn1c(CC(=O)Nc2cccc(OC)c2)nnc1SCC(=O)N1CCN(c2ccccc2)CC1	n	n	n	n	n
COc1ccc(C(=O)Nc2cc(C)nn2-c2nc3ccccc3[nH]2)c(OC)c1	n	u	n	20	n
CCOCC(O)CNC(=O)c1ccc2nc(Cc3ccc(OC)c(OC)c3)oc2c1 (configuration not stated)	n	n	n	n	n
CC(C)(C)C(O)CN1CCCC1 (configuration not stated)	n	n	u	n	n
COc1ccc(CNC(=O)C2CCNCC2)cc1	n	n	n	n	n
COc1ccc(CNC(=O)CCS(=O)(=O)c2cc3c(cc2Cl)NC(=O)CO3)cc1	n	n	n	n	n
CC(C)OC(=O)CSc1nc2c(c(C3CC=CCC3)c1C#N)CCC2 (configuration not stated)	n	x	u	n	n
COc1cccc(OCc2ccc(Cl)cc2)c1C#N	n	n	n	44	81
Cc1[nH]c2ccccc2c1C(=O)/C=C/c1ccccc1Cl	n	n	u	40.1	80.7
CCOc1ccc2nc(NC(=O)CN3CCN(C)CC3)sc2c1	n	n	u	26.8	n
O=C(NCc1ccccc1)c1ccc(-c2ccccc2C(F)(F)F)o1	n	n	u	37.1!	n
